Screening data deposited in PubChem by NMMLSC.
Sampled rows, rich in hits. Any-hit rate of the full collection: about 1.1%.
VLA-4 inh: inhibition in a human VLA-4 binding assay. P13612. VLA-4 expressing cells, ligand binding flow cytometry. inhibition, % (about 7 µM as worked out from the volumes in the protocol). 330,000 compounds, 0.2% hits. AID 2557; in the data active means inhibition above about 50%
LAP4 TOR yeast: alters LAP4-GFP fluorescence in TOR pathway yeast screen. 320,000 compounds, 0.34% hits. GFP response vs DMSO, % at 10 µM. S. cerevisiae LAP4-GFP multiplex, flow cytometry GFP, 3 h; median GFP as percent of DMSO wells. AID 2023;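 active means GFP response vs DMSO above a set limit, about the screen mean plus 3 SD, cut at about 150% in these data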
MEP2 TOR yeast: alters MEP2-GFP fluorescence in TOR pathway yeast screen | S. cerevisiae MEP2-GFP strain, flow cytometry GFP, 3 h; 100% = DMSO control level | GFP response vs DMSO, % at 10 µM | 330,000 compounds, 0.51% hits | AID 2016;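 active means GFP response versus DMSO above a set limit, roughly screen mean plus 3 SD, cut at about 180% in these data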;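 further: median GFP fluorescence of the barcode-gated MEP2-GFP cells per well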
AGP1 TOR yeast: yeast TOR pathway AGP1-GFP modulation. S. cerevisiae AGP1-GFP multiplex flow cytometry, 3 h; GFP as percent of DMSO wells. GFP response vs DMSO, % at 10 µM. 320,000 compounds, 0.02% hits;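 active means GFP response relative to DMSO above a set limit, near screen average plus 3 SD, cut at about 150% in these data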;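 further: median GFP channel fluorescence of the gated AGP1 strain per well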
RPL19A-GFP yeast: yeast TOR pathway RPL19A-GFP modulation; S. cerevisiae RPL19A-GFP strain, flow cytometry, 3 h; hits give low values; 330,000 compounds, 0.3% hits; percent response vs DMSO, % at 10 µM; AID 2025;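 active means percent response vs DMSO below 50%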;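 further: median channel GFP fluorescence of the barcoded RPL19A-GFP strain; ratio of sample median GFP to plate DMSO average so 100% = DMSO; lower means less RPL19A-GFP as with rapamycin TOR inhibition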
CIT2-GFP yeast: modulators of TOR pathway CIT2-GFP in S. cerevisiae. S. cerevisiae CIT2-GFP strain, flow cytometry, 3 h; 100 means same as DMSO wells. GFP response vs DMSO, % at 10 µM. 320,000 compounds, 0.065% hits. AID 2029;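 active means GFP response relative to DMSO above a set limit, near the screen mean plus 3 SD, cut at about 150% in these data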;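 further: ratio of well median GFP fluorescence to mean of DMSO wells on the plate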
LAP4 cherry2: yeast LAP4-GFP modulation, second cherry pick. shares compounds with LAP4 TOR yeast. S. cerevisiae LAP4-GFP strain, flow cytometry GFP, 3 h. GFP response vs DMSO, % at 10 µM. 590 compounds, 20% hits;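 active means GFP signal as percent of the solvent control above about 150%, meaning raised reporter expression, limit read from the data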;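 further: ratio of well median GFP fluorescence to plate DMSO mean so 100% = DMSO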
MEP2-GFP pick2: yeast MEP2-GFP modulation, second cherry pick; shares compounds with LAP4 TOR yeast; S. cerevisiae MEP2-GFP strain, flow cytometry GFP, 3 h; GFP response vs DMSO, % at 10 µM; 590 compounds, 10% hits; AID 2622;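 active means GFP signal above 150% of the solvent control wells, that is a rise of more than half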;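 further: median channel GFP fluorescence of all gated yeast cells per well; ratio of median GFP to plate DMSO average so 100% = DMSO level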
RPL19A GFP CP2: reconfirmed modulator of RPL19A-GFP TOR reporter in yeast; shares compounds with LAP4 TOR yeast; S. cerevisiae RPL19A-GFP strain, flow cytometry GFP, 3 h; hits give low values; 100% means same as DMSO wells; GFP response vs DMSO, % at 10 µM; 590 compounds, 3% hits;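 active means under 65% GFP response relative to DMSO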;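 further: median GFP channel fluorescence per well over the all cells gate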
CIT2 GFP CP2: reconfirmed modulator of CIT2-GFP TOR reporter in yeast; S. cerevisiae CIT2-GFP strain, flow cytometry GFP, 3 h; DMSO control wells read 100%; GFP response vs DMSO, % at 10 µM; shares compounds with LAP4 TOR yeast; 590 compounds, 8% hits;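 active means GFP response vs DMSO above about 150%, limit read from the data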;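 further: median green fluorescence per well over all gated yeast cells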
AGP1 GFP CP2: reconfirmed modulator of AGP1-GFP TOR reporter in yeast; shares compounds with LAP4 TOR yeast; S. cerevisiae AGP1-GFP strain, flow cytometry GFP, 3 h; percent response vs DMSO, % at 10 µM; 590 tested, under 10 active; AID 2643;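 active means over 150 percent of DMSO response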;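 further: median GFP channel fluorescence over all cells without mother daughter split; sample median GFP divided by mean DMSO control so 100% equals DMSO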
s288c autofluor: counter-screen for compound autofluorescence in yeast s288c cells; AID 2757; shares compounds with LAP4 TOR yeast; S. cerevisiae s288c, 520 nm autofluorescence, flow cytometry, 3 h; hits give high values; zero means same as solvent-only cells; fluorescence change (kMESF span) at 33 µM; 610 tested, under 10 active;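 active means fluorescence span over the dose series, or activity score, above about 33, limit read from the data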
Active calls of the source: *; [ ] = dose if it differs, or a comment.

`COc1ccc(OCC(=O)NNC(=S)NC(=O)C2CCCCC2)cc1` gave VLA-4 inh -6, LAP4 TOR yeast 170*, MEP2 TOR yeast 127, AGP1 TOR yeast 104, RPL19A-GFP yeast 106, CIT2-GFP yeast 116, LAP4 cherry2 240*, MEP2-GFP pick2 140, RPL19A GFP CP2 113, CIT2 GFP CP2 155*, AGP1 GFP CP2 106 and s288c autofluor 2.4.
`O=C(CCN1CCOCC1)Nc1ccc(Cl)cc1` gave VLA-4 inh 6, LAP4 TOR yeast 85, MEP2 TOR yeast 119, AGP1 TOR yeast 94, RPL19A-GFP yeast 94 and CIT2-GFP yeast 99.
`CCCN(C1CCS(=O)(=O)C1)S(=O)(=O)c1cc(OC)ccc1OC` (centres undefined) gave VLA-4 inh -1, LAP4 TOR yeast 93, MEP2 TOR yeast 93, AGP1 TOR yeast 94, RPL19A-GFP yeast 93 and CIT2-GFP yeast 95.
COc1ccc(/C=C2/C(=O)ON=C2c2ccccc2)cc1OC was read as VLA-4 inh 14, LAP4 TOR yeast 171*, MEP2 TOR yeast 87, AGP1 TOR yeast 80, RPL19A-GFP yeast 89, CIT2-GFP yeast 83 and s288c autofluor 0.5.
Screening CCc1ccc(C(=O)/C=C/c2ccc([N+](=O)[O-])o2)cc1 returned VLA-4 inh inactive, LAP4 TOR yeast 215*, MEP2 TOR yeast 185*, AGP1 TOR yeast 78, RPL19A-GFP yeast 99, CIT2-GFP yeast 155* and s288c autofluor 4.2.
`O=C(N/N=C/c1cccs1)c1ccccn1` gave VLA-4 inh 19, LAP4 TOR yeast 96, MEP2 TOR yeast 97, AGP1 TOR yeast 97, RPL19A-GFP yeast 94 and CIT2-GFP yeast 100.
O=C1C=CC(=O)N1c1ccc(OC(F)F)cc1 was read as VLA-4 inh 15, LAP4 TOR yeast 152*, MEP2 TOR yeast 87, AGP1 TOR yeast 77, RPL19A-GFP yeast 87, CIT2-GFP yeast 72, LAP4 cherry2 206*, MEP2-GFP pick2 131, RPL19A GFP CP2 87, CIT2 GFP CP2 118, AGP1 GFP CP2 88 and s288c autofluor 1.7.
For CC1=CC(C)C(/C=N/n2cnnc2)C(C)C1 (centres undefined) the results were VLA-4 inh 10, LAP4 TOR yeast 106, MEP2 TOR yeast 114, RPL19A-GFP yeast 103 and CIT2-GFP yeast 110.
For O=C(COc1ccc(Cl)cc1Cl)N/N=C/C1CC=CCC1 (centres undefined) the results were VLA-4 inh -3, LAP4 TOR yeast 104, MEP2 TOR yeast 102, AGP1 TOR yeast 100, RPL19A-GFP yeast 101 and CIT2-GFP yeast 114.
For COc1ccc(OC)c(NC(=O)CCC(=O)Nc2nnc(C(F)(F)F)s2)c1 the results were VLA-4 inh -10, LAP4 TOR yeast 97, MEP2 TOR yeast 102, AGP1 TOR yeast 102, RPL19A-GFP yeast 95 and CIT2-GFP yeast 101.
Cc1ccc2ccc3cccnc3c2n1 was read as VLA-4 inh 3, LAP4 TOR yeast 90, MEP2 TOR yeast 112, AGP1 TOR yeast 71, RPL19A-GFP yeast 106 and CIT2-GFP yeast 92.
CCn1c(SCC(=O)Nc2nc(C)cs2)nnc1-c1ccncc1 was read as VLA-4 inh 7, LAP4 TOR yeast 91, MEP2 TOR yeast 102, AGP1 TOR yeast 100, RPL19A-GFP yeast 103 and CIT2-GFP yeast 101.
CCOc1ccccc1N1CC(C(=O)Nc2cccc(S(=O)(=O)N3CCCCC3)c2)CC1=O (centres undefined) was read as VLA-4 inh 16, LAP4 TOR yeast 101, MEP2 TOR yeast 97, AGP1 TOR yeast 99, RPL19A-GFP yeast 96 and CIT2-GFP yeast 91.
COc1cccc2cc(CC(=O)c3ccccc3)c(=O)oc12 was read as VLA-4 inh 6, LAP4 TOR yeast 103, MEP2 TOR yeast 116, AGP1 TOR yeast 100, RPL19A-GFP yeast 106 and CIT2-GFP yeast 103.
`CCN(c1ccccc1)S(=O)(=O)c1ccc(C(=O)NC2CCN(Cc3ccccc3)CC2)cc1` gave VLA-4 inh 5, LAP4 TOR yeast 94, MEP2 TOR yeast 108, AGP1 TOR yeast 107, RPL19A-GFP yeast 103 and CIT2-GFP yeast 123.
Screening O=C(NNC(=S)NC(=O)c1ccco1)c1ccc(F)cc1 returned VLA-4 inh -4, LAP4 TOR yeast 218*, MEP2 TOR yeast 116, AGP1 TOR yeast 120, RPL19A-GFP yeast 98, CIT2-GFP yeast 103 and s288c autofluor 1.5.
Cc1ccc(NC(=O)CCNC(=O)c2ccccc2)cc1F was read as VLA-4 inh -1, LAP4 TOR yeast 100, MEP2 TOR yeast 107, AGP1 TOR yeast 99, RPL19A-GFP yeast 100 and CIT2-GFP yeast 100.
